# Screens (PubChem)
# In the library only some 3.1% were active in any assay of this set; here they are far more common.
# CASP6 VEID inh = human caspase-6 inhibitors, primary screen, biochemical, VEID-R110 fluorescence, single point, set 2; actives 0.53% (n = 350,000); AID 686996, 2013; purified caspase-6, Z-VEID-R110 cleavage fluorescence; inhibition, % at 12.5 µM;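 active = mean inhibition across replicates at least about 35%, with every replicate also reaching that limit, limit read from the data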;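 also: 0% = median of neutral control wells and 100% = no fluorescence left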
# Target sequence (P55212 24-179 limits assumed): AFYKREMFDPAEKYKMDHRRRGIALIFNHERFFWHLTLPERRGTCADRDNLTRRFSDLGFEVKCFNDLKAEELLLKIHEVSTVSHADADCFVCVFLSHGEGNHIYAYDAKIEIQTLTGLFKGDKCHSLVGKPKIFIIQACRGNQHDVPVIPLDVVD
# Target sequence (P55212 194-293 limits assumed): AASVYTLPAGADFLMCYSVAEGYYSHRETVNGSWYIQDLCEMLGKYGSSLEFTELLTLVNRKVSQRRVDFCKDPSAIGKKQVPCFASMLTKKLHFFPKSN
# FGF22 binding-1 = binders of human FGF22 protein, primary screen, FGF22 synaptogenesis inhibitor project, biophysical, thermal shift, single point; Fibroblast growth factor 22 (Homo sapiens), Q9HCT0; recombinant FGF22 thermal shift, SYPRO orange fluorescence; percent of sucrose octasulfate shift, DMSO zero; activity (Tm shift, normalised), % at 9.99 µM; actives 1.5% (n = 340,000); AID 651658, 2012;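 active = mean Tm shift, scaled 0 neutral to 100 positive control, at about 1.3% or above, every replicate too, limit read from the data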
# ERAP1 inh = human ERAP1 aminopeptidase inhibitors, primary screen, biochemical, single point, plate reader; inhibition, % at 10.7 µM; AID 652197, 2013; recombinant ERAP1, Leu-AMC fluorescence, 60 min; actives 0.15% (n = 340,000);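 active = mean replicate inhibition of at least 30%, or all replicates individually reaching that 30% level; inactive = mean below 30% and not every replicate reaching it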;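 also: 0% = neutral control wells and 100% = L-leucinethiol positive control wells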
# SIRT5 block = SIRT5 desuccinylase inhibitors, primary screen, biochemical, fluorescence imaging, single point, set 5 | actives 1.1% (n = 330,000) | NAD-dependent protein deacylase sirtuin-5, mitochondrial (Homo sapiens), Q9NXA8 | AID 652115, 2013 | inhibition, % at 15 µM | Purified SirT5, succinyl-peptide AMC, trypsin-coupled fluorescence; in the data active = inhibition above about 15%
# Target sequence (Q9NXA8 whole entry, looked up): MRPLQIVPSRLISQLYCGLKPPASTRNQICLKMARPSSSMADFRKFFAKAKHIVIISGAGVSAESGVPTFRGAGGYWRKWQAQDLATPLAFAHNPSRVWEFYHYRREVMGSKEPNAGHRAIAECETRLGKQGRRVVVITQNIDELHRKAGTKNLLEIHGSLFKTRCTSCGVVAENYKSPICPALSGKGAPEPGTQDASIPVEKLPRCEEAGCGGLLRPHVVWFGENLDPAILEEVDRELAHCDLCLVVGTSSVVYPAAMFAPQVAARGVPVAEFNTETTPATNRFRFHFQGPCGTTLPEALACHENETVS
# FGF22 binding-2 = binders of human FGF22 protein, dose response, FGF22 synaptogenesis inhibitor project, biophysical, thermal shift, cherry-pick retest; shares compounds with FGF22 binding-1; recombinant FGF22 thermal shift, SYPRO orange fluorescence; thermal shift activity, °C (ΔTm) at 38 µM; actives 2% (n = 1,000); AID 720646, 2013;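 active = fitted rise in melting shift crosses a set limit at or below the top valid dose tested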
# SYPRO no-protein = compound-only thermal shift signal without protein, dose response, artefact control for FGF22 binder project, biochemical, cherry-picked samples, RT-PCR instrument; AC50, µM (highest dose often 38 µM); actives 2% (n = 1,000); AID 743019, 2013; shares compounds with FGF22 binding-1; compound-only SYPRO orange thermal shift counter-screen, no protein;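 active = rising signal whose fitted curve reaches the 0.54 level within the top valid dose, showing a melting point, actives reach about 13 µM in these data; inactive = the rest, including activity in the opposite direction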; also: value is where the raw curve crosses a fixed level and not half-maximal
# * marks the source's active call; other numbers are inactive results; i = inactive; x = no result shown; ! = not active in a repeat; [ ] = remark or other dose.
SMILES,CASP6 VEID inh,FGF22 binding-1,ERAP1 inh,SIRT5 block,FGF22 binding-2,SYPRO no-protein
O=C(NCC1CCCCC1)c1cccnc1Cl,-5,1.5*,4,1,0.23,i
c1ccc(OCc2nc(-c3ccncc3)no2)cc1,1,0,5,0,x,x
C[C@@H]1CN([C@H](C)CO)C(=O)c2cc(Br)cnc2O[C@@H]1CN(C)Cc1ccc(F)cc1,3,21*!,8,2,0.098,i
CCc1ccc(OCC(O)CNC(C)(C)C)cc1 (stereo not given),3,0,1,1,x,x
COCC(=O)Nc1ccc2c(c1)C(=O)N(C)[C@H]1CC[C@@H](CC(=O)NCCc3ccccc3)O[C@@H]1CO2,1,0,-2,0,x,x
CC1CN(C(=O)C(C)N2CCN(c3ccccc3Cl)CC2)CC(C)O1 (stereo not given),-3,17*,-2,0,-0.014,i
O=C(CCc1nnc(Cc2cccc(C(F)(F)F)c2)o1)NC1CC1,1,0,-1,-4,x,x
CCOC(=O)c1cnc2ccccc2c1Nc1cccc(C(=O)O)c1,x,0,-6,x,x,x
COCC(=O)N(C)C[C@@H]1Oc2ncc(C#C[C@H](C)O)cc2C(=O)N([C@@H](C)CO)C[C@H]1C,-1,0,-3,-13,x,x
O=C(NC[C@H]1[C@H](c2ccccc2)[C@H](CO)N1CC1CCCC1)c1ccncc1,1,0,-3,1,x,x
COc1ccc(/C(O)=C/C(=O)C(=O)NNC(=O)c2ccccc2)cc1,-3,29*,3,-3,0.091,i
Cc1nnc(SCc2nnc(-c3cccs3)o2)s1,-4,0,-6,0,x,x
CC(=O)N(C)C[C@H]1Oc2ncc(C#Cc3ccccc3F)cc2C(=O)N([C@H](C)CO)C[C@@H]1C,2,0,4,-6,x,x
Cc1nc2cc(C(=O)NCc3ccc4c(c3)OCO4)ccc2n1-c1ccc(Br)cc1,0,1.6*,-1,-6,-0.051,i
CC1CCCCN1C(=O)CCNC(=O)Cn1cnc2ccccc2c1=O (stereo not given),-1,0,1,10,x,x
O=C(N[C@H]1CC[C@@H](CCNS(=O)(=O)c2ccc(F)cc2)O[C@H]1CO)c1ccccn1,-2,1.4*,-2,3,0.003[42 µM],i
C[C@@H]1CN([C@@H](C)CO)C(=O)Cc2cc(NC(=O)CCN3CCOCC3)ccc2O[C@H]1CN(C)S(C)(=O)=O,-2,x,-1,-2,x,x
CCCN1C[C@@H](C)[C@H](OC)CN(C)C(=O)c2ccc(NC(=O)Nc3c(C)noc3C)cc2OC[C@H]1C,x,0,x,3,x,x
C[C@@H]1CN([C@H](C)CO)S(=O)(=O)c2ccc(C#Cc3ccccc3)cc2O[C@@H]1CN(C)C(=O)C1CC1,1,-1,5,8,x,x
COc1cccc(C#Cc2ccc([C@H]3[C@@H](CO)N4C(=O)CN(C(=O)c5ccccc5)C[C@@H]34)cc2)c1,-2,1.4*,2,0,0.001[42 µM],i
O=C1C(Cl)=C(NS(=O)(=O)c2ccc([N+](=O)[O-])cc2)C(=O)c2ccccc21,18,1.9*,3,-2,0.13,i
O=C(O)c1ccc(NC(=O)C2CCN(S(=O)(=O)c3ccc4c(c3)OCCO4)CC2)cc1,4,0,-5,15,x,x
C[C@@H]1CN([C@@H](C)CO)C(=O)c2cc(NS(=O)(=O)c3ccc(Cl)cc3)ccc2O[C@@H]1CN(C)S(=O)(=O)c1ccc(F)cc1,3,2.9*,1,3,0.18[42 µM],i
COC(=O)C1C2CCCCC1C(=O)O2 (stereo not given),0,0,1,0,x,x
O=[N+]([O-])c1ccc(Cl)c(S(=O)(=O)Nc2ccc(S(=O)(=O)N3CCOCC3)cc2)c1,8,2.2*,-1,-2,0.15,i
SMILES,CASP6 VEID inh,FGF22 binding-1,ERAP1 inh,SIRT5 block,FGF22 binding-2,SYPRO no-protein
COc1cccc(NC(=O)N2C[C@H](O)COC[C@@H]3O[C@@H](CC(=O)NC4CCC4)CC[C@H]32)c1,1,1.4*,0,5,-0.12,i
COc1cc(CC(=O)Nc2ccc(Cl)c(C(F)(F)F)c2)cc(OC)c1OC,1,1,-1,-3,x,x
CCN(CC)c1ccc(/C=N/NC(=O)c2cc3ccccc3[nH]2)cc1,-1,0,2,-1,x,x
O=C(Nc1ccc(F)cc1)N[C@H]1CC[C@@H](CCn2cc(-c3ccccc3F)nn2)O[C@H]1CO,-2,1.4*,-1,-4,-0.079,i
CCOc1cc(-c2nc(C)c(C(C)=O)n2O)ccc1OCC(=O)Nc1ccc(F)cc1,16,2.7*,0,1,-0.026,i
COc1ccc(S(=O)(=O)N(NC2=NS(=O)(=O)c3ccccc32)C(=O)C(C)C)cc1,0,2.6*,-1,0,-0.066,i
COc1cc(C)ccc1NC(=O)Cc1csc(NC(=O)Nc2ccccc2OC)n1,1,1.6*,0,0,0.096,i
Cc1noc(C)c1S(=O)(=O)Nc1ccc2c(c1)C(=O)N([C@@H](C)CO)C[C@H](C)[C@H](CN(C)S(=O)(=O)c1ccccc1)OCCCC[C@H](C)O2,0,0,2,1,x,x
O=C(O)C1Cc2ccccc2CN1S(=O)(=O)c1ccc(Cl)cc1 (stereo not given),3,1,-7,-3,x,x
O=C1NC[C@H](CCCCN2C[C@H](Cc3ccccc3)N(Cc3ccccc3)C(=O)C2=O)N(CC2CCCCC2)C1=O,-1,1,0,x,x,x
O=c1c(Cl)c(O)c2cccc3c4ccccc4n1c23,11,2.3*,5,-6,0.16,i
COCC(=O)N1C[C@H]2[C@@H](c3ccccc31)[C@H](CO)N2C(=O)Nc1ccccc1F,1,1.5*,2,-22,-0.044,i
C/C=C/c1ccccc1[C@@H]1[C@@H](C#N)N(C(C)=O)[C@@H]1CO,1,1.3*,0,-4,-0.004[42 µM],i
